Measurements published in the antibiotic and cytotoxicity screens of Wong et al. (2023).
Among all 39,000 compounds or so, about 3,300 (8.5%) were called active. This excerpt belongs to a sample that is enriched for actives.

Each molecule was assayed on HepG2 (assay: cytotoxicity call (relative viability < 0.9)). Conditions: 10 µM.

Row | SMILES | cytotoxicity call
1 | C[C@@H]1CN([C@@H](C)CO)C(=O)c2cc(NC(=O)Nc3ccc(C(F)(F)F)cc3)ccc2O[C@@H](C)CCCCO[C@H]1CN(C)Cc1ccc(Cl)c(Cl)c1 | inactive
2 | C[C@@H]1CN([C@H](C)CO)C(=O)c2cc(NS(=O)(=O)c3ccccc3)ccc2O[C@@H](C)CCCCO[C@@H]1CN(C)S(=O)(=O)c1ccc(Cl)cc1 | inactive
3 | C=CCOC(=O)[C@@H]1[C@H]2C(=O)O[C@H](c3ccccc3)[C@H](c3ccccc3)N2[C@H](c2ccc(OCCOC(=O)[C@@H]3C[C@@H]4C(=O)NCC(=O)N4[C@@H]3c3cccc(OCCO)c3)cc2)[C@@]12C(=O)Nc1ccccc12 | inactive
4 | C[C@@H]1CN([C@@H](C)CO)C(=O)Cc2cc(NC(=O)Nc3ccc(C(F)(F)F)cc3)ccc2O[C@H]1CN(C)C(=O)Nc1ccc(C(F)(F)F)cc1 | active
5 | NC(=CS(=O)(=O)Cc1ccc(F)cc1)NO | active
6 | COC(=O)c1cnn2c(=O)cc(C)[nH]c12 | inactive
7 | CN(C)c1ccc(O)c2c1C[C@H]1C[C@H]3[C@H](N(C)C)C(=O)C(C(N)=O)=C(O)[C@@]3(O)C(=O)[C@H]1C2=O | inactive
8 | Cc1ccc(S(=O)(=O)N(C)C[C@H]2Oc3ncc(C#CCC(C)C)cc3C(=O)N([C@@H](C)CO)C[C@H]2C)cc1 | active
9 | C[C@@H]1CCCCO[C@@H](CN(C)Cc2ccncc2)[C@H](C)CN([C@H](C)CO)C(=O)c2cc(NC(=O)Nc3ccccc3)ccc2O1 | inactive
10 | Cc1noc(C)c1S(=O)(=O)N(C)C[C@H]1OCCCC[C@@H](C)Oc2ccc(NC(=O)Nc3ccc(C(F)(F)F)cc3)cc2C(=O)N([C@@H](C)CO)C[C@@H]1C | inactive
11 | CN(C)S(=O)(=O)N1C[C@H]2C[C@H](C(=O)Nc3cccnc3)[C@@H](C1)O2 | inactive
12 | CS(=O)(=O)c1ncc(Cl)c(C(=O)NCCc2ccc(S(N)(=O)=O)cc2)n1 | inactive
13 | O=C(O)CCC(=O)Nc1ccccn1 | inactive
14 | c1ccc2c(c1)Cc1cccnc1-2 | inactive
15 | C[C@H]1CN([C@@H](C)CO)C(=O)Cc2cc(NC(=O)Nc3ccc(F)cc3)ccc2O[C@@H]1CN(C)Cc1ccc(C(F)(F)F)cc1 | inactive
16 | C[C@H]1CN([C@@H](C)CO)C(=O)c2cccc(NS(=O)(=O)c3cn(C)cn3)c2O[C@H]1CN(C)CC1CCCCC1 | inactive
17 | COc1ccc([C@@H]([C@H](Cc2ccccc2)OC(C)=O)N2C[C@H]3C(=NO[C@@H]3[C@@H](OC(C)=O)c3ccccc3)[C@@H]2Cc2ccccc2)cc1 | inactive
18 | COc1ccc(S(=O)(=O)N(C)C[C@@H]2OCCCC[C@H](C)Oc3ccc(NC(=O)Nc4c(C)noc4C)cc3C(=O)N([C@@H](C)CO)C[C@H]2C)cc1 | inactive
19 | C[C@H](CO)N1C[C@H](C)[C@@H](CN(C)Cc2ccc(F)cc2)Oc2cc(C#CCN(C)C)ccc2S1(=O)=O | inactive
20 | C[C@H]1CN([C@@H](C)CO)C(=O)Cc2cc(NC(=O)CCCN(C)C)ccc2O[C@@H]1CN(C)Cc1ccc(Oc2ccccc2)cc1 | active
21 | CN(C)CC(=O)N1CC(=O)N2[C@H](CO)[C@H](c3ccc(C#Cc4cccnc4)cc3)[C@@H]2C1 | inactive
22 | O=C(NCCCn1ccnc1)C(=O)NC[C@H]1OCCN1S(=O)(=O)c1ccc(F)cc1 | inactive
23 | C[C@H]1CN([C@@H](C)CO)C(=O)c2cccc(NC(=O)C3CC3)c2O[C@@H]1CN(C)S(=O)(=O)c1ccccc1 | inactive
24 | c1ccc2c(-c3cn[nH]c3)ccnc2c1 | inactive
25 | Cc1cccc(S(=O)(=O)N2C[C@@H](O)COC[C@@H]3O[C@H](CC(=O)N4CCN(C)CC4)CC[C@H]32)c1 | inactive

Row | SMILES | cytotoxicity call
26 | C[C@@H]1CCCCO[C@H](CN(C)S(=O)(=O)c2ccccc2)[C@H](C)CN([C@H](C)CO)C(=O)c2cc(NC(=O)Nc3ccccc3)ccc2O1 | inactive
27 | C[C@@H]1CN([C@@H](C)CO)S(=O)(=O)c2ccc(C#CC3CCCC3)cc2O[C@H]1CN(C)Cc1cncnc1 | inactive
28 | C[C@H](CO)N1C[C@H](C)[C@@H](CN(C)Cc2ccc(C(=O)O)cc2)Oc2ccc(NC(=O)Nc3ccc(C(F)(F)F)cc3)cc2CC1=O | inactive
29 | C[C@@H]1CN([C@@H](C)CO)C(=O)c2cc(NC(=O)c3ccccc3)ccc2O[C@@H](C)CCCCO[C@H]1CN(C)C(=O)Cc1ccccc1 | inactive
30 | C[C@@H]1CN([C@H](C)CO)C(=O)c2cc(NC(=O)Nc3ccc(C(F)(F)F)cc3)ccc2O[C@@H](C)CCCCO[C@@H]1CN(C)S(=O)(=O)c1ccc(F)cc1 | inactive
31 | O=C(/C=C/c1ccc(O)c(O)c1)O[C@@H]1C[C@](OC(=O)/C=C/c2ccc(O)c(O)c2)(C(=O)O)C[C@@H](O)[C@H]1O | inactive
32 | C[C@@H]1CN([C@@H](C)CO)C(=O)c2cc(NS(=O)(=O)c3ccccc3)ccc2O[C@@H](C)CCCCO[C@@H]1CN(C)Cc1ccc(C(F)(F)F)cc1 | inactive
33 | C[C@@H]1O[C@@H](O[C@@H]2[C@@H](O)[C@H](C)O[C@@H](OC[C@H]3O[C@@H](Oc4c(-c5ccc(O)cc5)oc5cc(O)cc(O)c5c4=O)[C@H](O)[C@@H](O)[C@H]3O)[C@@H]2O)[C@H](O)[C@H](O)[C@H]1O | inactive
34 | CC(C)NC(=O)Nc1ccc2c(c1)C(=O)N([C@@H](C)CO)C[C@H](C)[C@@H](CN(C)CC1CCCCC1)OCCCC[C@H](C)O2 | inactive
35 | O=C(O)CC(O)(CC(=O)O)C(=O)O [listing 1 of 2 here] | inactive
36 | C[C@H]1CCCCO[C@H](CN(C)C(=O)Nc2cccc3ccccc23)[C@@H](C)CN([C@@H](C)CO)C(=O)c2cc(NC(=O)Nc3ccccc3)ccc2O1 | inactive
37 | C[C@H]1CCCCO[C@H](CN(C)S(=O)(=O)c2ccc(F)cc2)[C@@H](C)CN([C@@H](C)CO)C(=O)c2cc(NC(=O)NC3CCCCC3)ccc2O1 | inactive
38 | CN(C)c1ccc2c(=O)[nH][nH]c(=O)c2c1 | inactive
39 | CC(=O)OC12COC1CC(O)C1(C)C(=O)C(O)C3=C(C)C(OC(=O)C(O)C(NC(=O)OC(C)(C)C)c4ccccc4)CC(O)(C(OC(=O)c4ccccc4)C21)C3(C)C.O.O.O (stereo not drawn) | active
40 | Cc1noc(C)c1NC(=O)Nc1ccc2c(c1)CC(=O)N([C@@H](C)CO)C[C@@H](C)[C@@H](CN(C)Cc1ccc(C(=O)Nc3ccccc3N)cc1)O2 | inactive
41 | C[C@@H]1CN([C@H](C)CO)C(=O)c2cccc(NC(=O)C3CCOCC3)c2O[C@@H]1CN(C)Cc1ccncc1 | inactive
42 | C[C@@H]1CN([C@H](C)CO)C(=O)Cc2cc(NC(=O)Nc3ccc(F)cc3)ccc2O[C@H]1CN(C)Cc1ccc(-c2ccccc2)cc1 | active
43 | C[C@@H]1CCCCO[C@H](CN(C)S(=O)(=O)c2ccc(Cl)cc2)[C@@H](C)CN([C@H](C)CO)C(=O)c2cc(NS(=O)(=O)c3ccc(Cl)cc3)ccc2O1 | inactive
44 | C[C@@H]1CN([C@@H](C)CO)C(=O)c2cccc(NS(=O)(=O)c3cccs3)c2O[C@@H]1CN(C)Cc1ccc(Oc2ccccc2)cc1 | inactive
45 | COc1cccc(S(=O)(=O)Nc2ccc3c(c2)[C@@H]2C[C@@H](CC(=O)NCC(F)(F)F)O[C@@H](CO)[C@@H]2O3)c1 | inactive
46 | C[C@H]1CCCCO[C@@H](CN(C)Cc2ccncc2)[C@@H](C)CN([C@@H](C)CO)C(=O)c2cc(NC(=O)NC3CCCCC3)ccc2O1 | inactive
47 | O=C(O)CC(O)(CC(=O)O)C(=O)O [listing 2 of 2 here] | inactive
48 | COc1ccc(S(=O)(=O)N(C)C[C@@H]2Oc3ncc(-c4cccc(OC)c4)cc3C(=O)N([C@H](C)CO)C[C@@H]2C)cc1 | inactive
49 | Cc1noc(C)c1NC(=O)N(C)C[C@@H]1Oc2ncc(C#CCN(C)C)cc2C(=O)N([C@H](C)CO)C[C@H]1C | inactive
50 | C[C@@H]1CCCCO[C@H](CN(C)S(=O)(=O)c2cccs2)[C@@H](C)CN([C@H](C)CO)C(=O)c2cc(NC(=O)Nc3ccccc3)ccc2O1 | inactive

Row | SMILES | cytotoxicity call
51 | Cn1c(=O)c2c(nc(S(C)(=O)=O)n2C)n(C)c1=O | active
52 | C[C@@H]1CN([C@@H](C)CO)C(=O)c2cc(NC(=O)c3ccccc3)ccc2O[C@@H](C)CCCCO[C@H]1CN(C)CC1CCCCC1 | active
53 | C[C@H]1CN([C@@H](C)CO)C(=O)Cc2cc(NC(=O)c3ccncc3)ccc2O[C@@H]1CN(C)S(=O)(=O)c1ccc(F)cc1 | inactive
54 | C[C@H]1CCCCO[C@@H](CN(C)C(=O)Nc2ccc(C(F)(F)F)cc2)[C@@H](C)CN([C@@H](C)CO)C(=O)c2cc(NC(=O)Cc3ccccc3)ccc2O1 | inactive
55 | C[C@H]1CN([C@@H](C)CO)C(=O)Cc2cc(NC(=O)Cc3ccccc3)ccc2O[C@@H]1CN(C)Cc1ccc(Cl)c(Cl)c1 | inactive
56 | C[C@@H]1CN([C@@H](C)CO)C(=O)Cc2cc(NC(=O)CCCCCC(=O)Nc3ccccc3N)ccc2O[C@@H]1CN(C)Cc1ccc(-c2ccccc2)cc1 | active
57 | COc1ccc(CN(C)C[C@H]2OCCCC[C@@H](C)Oc3ccc(NS(=O)(=O)c4c(C)noc4C)cc3C(=O)N([C@H](C)CO)C[C@H]2C)cc1 | inactive
58 | CN1C(=O)c2cc(NC(=O)c3cccs3)ccc2OC[C@@H]2O[C@H](CC(=O)NCC(F)(F)F)CC[C@@H]21 | inactive
59 | CSc1nc(C)nc2ccccc12 | inactive
60 | Cc1noc(C)c1NC(=O)Nc1ccc2c(c1)C(=O)N([C@H](C)CO)C[C@@H](C)[C@H](CN(C)Cc1ccc(C(F)(F)F)cc1)OCCCC[C@@H](C)O2 | inactive
61 | O=C(c1ccccc1F)N1c2ccccc2Sc2ccccc21 | inactive
62 | C[C@H](CO)N1C[C@H](C)[C@H](CN(C)Cc2ccc(-c3ccccc3)cc2)Oc2ccc(NC(=O)Nc3ccccc3)cc2C1=O | inactive
63 | Cc1ccc(S(=O)(=O)Nc2ccc3c(c2)C(=O)N([C@H](C)CO)C[C@H](C)[C@H](CN(C)C(=O)Nc2ccc(C(F)(F)F)cc2)OCCCC[C@H](C)O3)cc1 | active
64 | CC(C)NC(=O)N(C)C[C@@H]1Oc2ccc(NC(=O)CCC(F)(F)F)cc2C(=O)N([C@H](C)CO)C[C@H]1C | inactive
65 | C[C@@H]1CN([C@@H](C)CO)C(=O)c2cccc(NC(=O)c3cnccn3)c2O[C@H]1CN(C)C(=O)NC1CCCCC1 | inactive
66 | C[C@@H]1CN([C@H](C)CO)C(=O)CCCn2nncc2CO[C@@H]1CN(C)C(=O)Nc1ccnc(N2CCOCC2)c1 | inactive
67 | Cc1cc(C(C)(C)CC(C)(C)C)ccc1OCCOCC[N+](C)(C)Cc1ccccc1.[Cl-] | active
68 | COc1ccc(NC(=O)Nc2ccc3c(c2)C(=O)N([C@H](C)CO)C[C@@H](C)[C@@H](CN(C)C(=O)Nc2cccc4ccccc24)O3)cc1 | inactive
69 | CC1C2CCC3C4CC=C5CC(N(C)C)CCC5(C)C4CCC32CN1C (stereo not drawn) | active
70 | COc1ccc(CN(C)C[C@H]2Oc3c(NC(=O)c4ccc(-c5nccs5)cc4)cccc3C(=O)N([C@H](C)CO)C[C@@H]2C)cc1 | inactive
71 | C[C@@H]1CCCCO[C@@H](CN(C)CC2CC2)[C@H](C)CN([C@H](C)CO)C(=O)c2cc(NC(=O)Nc3cccc4ccccc34)ccc2O1 | inactive
72 | COc1ccc(C(=O)Nc2ccc(CN3C(=O)[C@]4(O[C@H](CC(=O)N5Cc6ccccc6C[C@H]5CO)[C@@H]([Si](C)(C)c5ccc(OC)cc5)[C@@H]4C)c4ccccc43)cc2)cc1 | active
73 | Oc1cccc(O)c1 | inactive
